# ELG1 repair inh – ELG1-dependent DNA repair inhibition; HEK293T ELG1-luciferase reporter, luminescence, 16 h; DNA damage induced by 5-fluorouridine; Potency, µM (doses to about 46.1 µM), actives largely listed as inhibitors; 2.3% of 330,000 active; AID 504467; note: nearly all actives have a fitted effect of over 55% in size
#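 Quantitative HTS, concentration-response format. 2,000 cells/well co-treated with 5-fluorouridine and compound, 16 hr in 5% CO2 at 37 °C; ONE-Glo luminescence read after 30 min.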
# DT40 TDP1 no CPT – qHTS for Inhibitors of human tyrosyl-DNA phosphodiesterase 1 (TDP1): qHTS in cells in absence of CPT | DT40 Tdp1-/- hTDP1 cells, no CPT, ATP luminescence, 48 h | Potency, µM (highest dose often 46.2 µM), most hits filed as inhibitors | 15% of 420,000 active; note: nearly all actives have a fitted effect of over 55% in size
#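 Luminescent ATP content (CellTiter-Glo) served as the growth readout. Knockout chicken DT40 cells expressing human TDP1 were exposed to compounds without camptothecin for a minimum 48 hr at 37 °C.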
# Gal4-VP16 FLuc – counter-screen for ROR gamma inhibitors: Gal4-VP16 reporter. Drosophila S2 Gal4-VP16 UAS-luciferase, luminescence, 20 h. Potency, µM (titrated, usually from 53.6 µM), hits mostly inhibitors. 3.5% of 310,000 active;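 note: Gal4-VP16 expression switched on by copper sulfate through the metallothionein promoter; nearly all actives have a fitted effect of over 50% in size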
# IL1B secr inh – blocks inflammasome-driven IL-1 beta release; activity change, % at 57.5 µM; 4.7% of 360,000 active; AID 743279; THP-1 LPS/ATP IL-1B secretion, AlphaLISA, 16 h; active compounds read low; in the data active = activity change below about -50%; inconclusive = mostly about -30% to -49%
#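 Secreted IL-1B measured by AlphaLISA bead assay after 16 h compound exposure of THP-1 cells; compounds (final up to 57.5 uM) added 1 h before LPS (250 ng/mL) and ATP (1.25 mM) stimulation; lower signal means less secretion.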
# TDP1 cell CPT – DT40-hTDP1 cell growth loss with CPT | chicken DT40 Tdp1-/-;hTDP1 cells + 20 nM CPT, ATP luminescence, 48 h | Potency, µM (titrated, usually from 46.2 µM), usual class: inhibitors | 12% of 420,000 active | AID 686979; note: nearly all actives have a fitted effect of over 55% in size
#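 Cell growth measured by CellTiter-Glo luminescence after a minimum 48 h, 37 C compound exposure with 20 nM CPT in Tdp1-knockout DT40 cells stably expressing hTDP1, seeded 400/well; qHTS titration format.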
# RORg inh – blocks mouse ROR gamma transcriptional activity. P51450. Drosophila S2 Gal4-RORgamma UAS-luciferase reporter, 20 h. Potency, µM (highest dose often 53.6 µM), actives largely listed as inhibitors. 5.4% of 310,000 active; note: nearly all actives have a fitted effect of over 60% in size
# Target sequence (P51450 whole entry, looked up, the tested form may be a part): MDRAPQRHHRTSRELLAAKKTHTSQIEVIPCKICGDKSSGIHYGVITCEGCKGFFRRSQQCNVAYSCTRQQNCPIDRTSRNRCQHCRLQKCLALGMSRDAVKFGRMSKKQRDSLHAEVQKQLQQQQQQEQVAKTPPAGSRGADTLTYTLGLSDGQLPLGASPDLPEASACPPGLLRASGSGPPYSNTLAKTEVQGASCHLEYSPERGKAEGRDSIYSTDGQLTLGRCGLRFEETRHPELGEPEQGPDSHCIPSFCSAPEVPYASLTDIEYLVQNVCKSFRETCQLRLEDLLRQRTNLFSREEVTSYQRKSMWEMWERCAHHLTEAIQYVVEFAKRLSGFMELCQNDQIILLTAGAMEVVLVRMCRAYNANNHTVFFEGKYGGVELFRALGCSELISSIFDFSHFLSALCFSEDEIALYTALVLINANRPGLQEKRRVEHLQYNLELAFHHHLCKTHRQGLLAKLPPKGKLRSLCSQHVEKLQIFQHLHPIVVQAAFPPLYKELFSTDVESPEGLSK
#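 Drosophila Schneider cells stably carrying a metallothionein-driven Gal4 DBD–ROR gamma fusion and a UAS-Photinus luciferase reporter were exposed to compound for 1 hr, then induced with copper sulfate (700 uM final) for 20 hr at ambient temperature before luminescence reading.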
# Hits are given with their value; n = inactive; u = inconclusive; x = no result given; ! = a repeat was not active; [ ] = another dose, or the depositor's remark. Rows were chosen to be rich in hits. Some 21% of all compounds tested hit in one or more screens of this group. Unless noted, calls come from the whole dose curve; as a rule, active = well fitted curve in the direction sought with a large enough effect; inconclusive = small, poorly fitted or top-dose-only effect, or another doubt; inactive = no such curve, though single readings can be large; an effect the other way counts as inactive or inconclusive.
SMILES,ELG1 repair inh,DT40 TDP1 no CPT,Gal4-VP16 FLuc,IL1B secr inh,TDP1 cell CPT,RORg inh
CCCn1c(=O)[nH]c2nc(-c3ccc(S(=O)(=O)O)cc3)[nH]c2c1=O,x,n,n,x,n,n
Cc1ncnc2nc[nH]c12,x,1.8µM,x,x,1.8µM,x
COc1ccc(CNC(=O)CSc2ncnc3nc[nH]c23)cc1,n,n,n,n,n,n
CCOC(CNc1cc(C)nc2c(-c3ccccc3OC)c(C)nn12)OCC,n,n,n,n,u,n
Cc1ccc(C)c(Nc2nn3c(=O)c4ccc(C(=O)NCCc5ccccc5)cc4nc3s2)c1,x,8.2µM,x,x,3.7µM,x
C/C(=N/NC(=O)CNC(=O)C1COc2ccccc2O1)c1ccc([N+](=O)[O-])cc1 (stereo not given),n,n,n,n,n,n
CCOC(=O)[C@]12CCC=C1N(Cc1cccc3ccccc13)C(=O)[C@H](CC(=O)NCc1cccc3ccccc13)C2,x,u,x,n,u,x
COc1cc(OC)cc(C(=O)NC(=S)Nc2ccc(N3CCCC3)cc2)c1,n,8.2µM,u,n,14.6µM,3.16µM
O=C(COc1ccc(F)cc1)N/N=C/c1cccc2cccnc12,x,16µM,x,n,21µM,x
COc1ccc(S(=O)(=O)Nc2cccc(S(=O)(=O)N3CCCCC3)c2)cc1,n,n,x,n,n,x
CCOc1cc(/C=C2/C(=O)ON=C2C)ccc1OCc1ccccc1,n,u,u,n,n,u
COc1ccc(C(=O)/C=C/c2ccc(OC)c(O)c2)c(F)c1,u,16µM,u,-104,u,10µM
COc1ccc(C2=CC(=O)CC(C)(C)C2)cc1OC,u,n,x,n,n,x
O=c1c2c(nc(NCCO)n1CC1CCCCC1)-c1ccccc1CC21CCCC1,u,u,n,u,u,n
O=C1NC[C@@H](CCCCN2CCN(Cc3ccccc3)C(=O)C2=O)N(CC2CCCCC2)C1=O,x,n,x,n,n,x
COc1cc(C(=O)Nc2cccc(C)c2C)ccc1OCC(=O)N1CCOCC1,n,n,x,n,n,x
Oc1cc2c(c(Cl)c1O)CCNCC2c1ccccc1 (stereo not given),x,8.2µM!,x,n,8.2µM,x
Cc1cccc(C(=O)Nc2ccc3nc(SCC(=O)N4CCc5ccccc54)sc3c2)c1,x,4.6µM,x,x,5.8µM,x
Cc1ccc(-n2c(C)n[nH]c2=S)cc1C,n,n,u,n,n,11µM
CCCC(=O)NCC(c1ccc2c(c1)OCO2)N1CCN(c2ccc(F)cc2)CC1 (stereo not given),x,21µM,x,x,u,x
COC(=O)c1ccccc1NC(=S)NC(=O)CC(C)C,n,n,u,n,n,13µM
CCN(CC)S(=O)(=O)c1ccc2c(c1)N(CC(=O)Nc1cccc(C)c1C)C(=O)C1CCCN21 (stereo not given),x,u,x,x,n,x
COc1ccc(Cl)cc1N=Cc1c(O)c2ccccc2oc1=O,n,u,x,n,16.4µM,x
NC(=Nc1c([N+](=O)[O-])cnc2ccccc12)N1CCOCC1,x,n,x,n,n,x
C[C@@H](O)CNC(=O)c1[nH]cnc1C(=O)N[C@H](C)c1ccccc1,x,n,x,n,n,x
SMILES,ELG1 repair inh,DT40 TDP1 no CPT,Gal4-VP16 FLuc,IL1B secr inh,TDP1 cell CPT,RORg inh
CCOC(=O)c1c[nH]c2ccc3ccccc3c2c1=O,n,u,n,n,u,n
CCc1nc(SCC(=O)Nc2cc(C)ccc2OC)c2c(C)c(C)sc2n1,n,15µM,n,n,n,n
CCOC(=O)c1ccc(NC(=S)N(CCCN2CCCC2)Cc2ccco2)cc1,n,u,n,-67,u,n
N#CCCn1c(=O)c(-c2cccs2)nc2cnc(N3CCNCC3)nc21,x,3.7µM,u,x,u,u
O=C(NCCCN1CCc2ccccc2C1)Nc1ccc(Cl)cc1,n,n,n,-55,16µM,n
O=C(CSCCO)Nc1ccc(C2CCCCC2)cc1,u,n,5.6µM,n,n,n
O=S(=O)(c1cccc(-c2nnc(SCc3ccc(Cl)cc3)o2)c1)N1CCCCC1,u,23µM,n,n,8.2µM,n
NC(Cc1c[nH]c2ccccc12)C(=O)NCC(=O)O (stereo not given),x,n,n,x,n,n
O=C1/C(=C/c2ccncc2)CCC/C1=C\c1ccncc1,u,0.82µM,5µM,u,2.1µM,6.3µM
COc1cccc(C#Cc2ccc3c(c2)O[C@H](CN(C)C)[C@@H](C)CN([C@@H](C)CO)S3(=O)=O)c1,x,u,x,n,u,x
Cn1c(-c2cccc3ccccc23)n[nH]c1=S,n,n,u,n,n,10µM
CCc1cccc(C)c1NC(=O)CN1CCCN(Cc2ccccc2Cl)S1(=O)=O,x,23µM,x,x,u,x
O=C(COC(=O)c1ccccc1C(=O)c1ccc(Cl)c([N+](=O)[O-])c1)NC1CC1,u,16µM,n,-103,18µM,u
CCSC1(SCC)N=C(N)C2(C#N)C(c3ccccc3)NC3=C(CCC3)C12C#N (stereo not given),n,n,n,n,n,u
COc1ccc(CC2(CO)CCN(Cc3cccc4nccnc34)CC2)cc1,n,n,n,n,n,n
COc1ccc(C2=C(C)C(=O)N(Cc3ccc(C(=O)Nc4cc(C)ccc4C)cc3)S2(=O)=O)cc1,x,10µM,x,x,18µM,x
C=CCCn1c(Cl)c(C#N)sc1=O,x,x,n,x,x,n
COc1ccc(CN2CCC(Oc3ccc(C(=O)N4CCCCC4)cc3)CC2)cc1C,n,u,n,-53,u,n
CC(C)N(C(=O)Cn1cc(SCC(=O)Nc2ccccc2C(F)(F)F)c2ccccc21)C(C)C,x,n,x,x,n,x
CCOC(=O)[C@]12CCC=C1N(Cc1cccc3ccccc13)C(=O)[C@H](CC(=O)NCc1cccs1)C2,x,u,x,-69,u,x
CCOC(=O)c1cnc2cc(Cl)c(OC)cc2c1Nc1ccc(Br)cc1C,x,n,x,x,n,x
CC1=CC(C)(C)n2c(O)c(N=NC(N)=S)c3c(C)ccc1c32,n,n,2.5µM,n,n,4.5µM
Cc1cc2nc(-c3ccco3)c(Cc3cccc(Cl)c3)n2c(C)c1Br,x,u,x,n,u,x

# Compound activity: PubChem, National Center for Advancing Translational Sciences (NCATS)
